NS1 function inh – qHTS Assay for Inhibitors of Influenza NS1 Protein Function; Potency, µM (highest dose often 46.1 µM), for the others: at the highest dose activity, positive = more growth; hit rate 0.4% among 270,000; AID 2326, 2010; calls by dose curve; note: potency is the fitted concentration of half-maximal effect; actives are rising curves; nearly all actives have a fitted effect of over 50% in size
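Read-out: OD600 growth recovery of NS1-expressing budding yeast. Cells grown overnight at 30C in -URA glucose medium, washed, resuspended and diluted 1:100 in 2% galactose assay medium, pH 6.0. Same strain lacking NS1 served as positive control.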
Cycloheximide cs – Cycloheximide Counterscreen for Small Molecule Inhibitors of Shiga Toxin | cell reporter, cycloheximide protein synthesis inhibition counterscreen | max response, % | hit rate 12% among 300,000; in the data active = max response mostly above about 13%, no sharp cut-off; inactive = mostly below about 14%; note: read at 38.3 µM for the half of the compounds with a filed dose; 0% is about no effect
Sm TGR block – qHTS Assay for the Inhibitors of Schistosoma Mansoni Peroxiredoxins | Schistosoma mansoni thioredoxin glutathione reductase (TGR), Q962Y6 | purified TGR, DTNB reduction, TNB absorbance 405 nm | Potency, µM (highest dose often 114 µM), for inactives: at the top dose activity change, negative = inhibition, hits mostly inhibitors | hit rate 3% among 360,000 | AID 485364, 2010; note: potency is the fitted concentration of half-maximal effect; % is set by controls: 0 for no effect and ±100 for the full control effect; nearly all actives have a fitted effect of over 60% in size
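First, TGR (20 nM dispensed) and NADPH were mixed with compound. Second, a 15 min room-temperature incubation followed. Third, further NADPH and then DTNB were added to start the reaction. Finally, TNB absorbance was monitored kinetically.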
Shiga inhibitor – A qHTS for Small Molecule Inhibitors of Shiga Toxin. Vero cells, Shiga toxin protein synthesis inhibition reporter. hit rate 9.2% among 290,000. inhibition, % at 38.7 µM; in the data active = inhibition mostly above about 28%, no sharp cut-off; inactive = mostly below about 43%; note: 0% is about no effect
Pf growth 96h – Primary qHTS for delayed death inhibitors of the malarial parasite plastid, 96 hour incubation. P. falciparum luciferase reporter growth, 96 h. Potency, µM (titrated, usually from 28.7 µM), inactives show at the highest dose activity change, negative = inhibition, hits mostly inhibitors. hit rate 6.9% among 320,000; note: potency is the fitted concentration of half-maximal effect; % is set by controls: 0 for no effect and ±100 for the full control effect
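Infected RBCs, 2% Hct / 0.05% parasitemia final; luciferase-reporter P. falciparum; cpd 96 h, 37 C, 5% CO2; luciferase detection reagent; luminescence.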
Pf growth 48h – Primary qHTS for delayed death inhibitors of the malarial parasite plastid, 48 hour incubation. P. falciparum luciferase growth in erythrocytes, 48 h. AID 504832, 2011. hit rate 5.9% among 310,000. Potency, µM (series often up to 28.7 µM), without a hit: at the top dose activity change, negative = inhibition, most hits filed as inhibitors; note: potency is the fitted concentration of half-maximal effect; % is set by controls: 0 for no effect and ±100 for the full control effect
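In quantitative HTS format, infected erythrocytes bearing luciferase-reporter parasites were treated for a single generation at 37 C. Luminescence after adding detection reagent served as the growth measure.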
The depositor's hits bear a star; i = inactive; ? = inconclusive; · = no result given; + = active, no number; [ ] = another dose, or the depositor's remark. Rows were chosen to be rich in hits. Some 21% of all compounds tested hit in one or more screens of this group. Unless noted, calls come from the whole dose curve; as a rule, active = well fitted curve in the direction sought with a large enough effect; inconclusive = small, poorly fitted or top-dose-only effect, or another doubt; inactive = no such curve, though single readings can be large; an effect the other way counts as inactive or inconclusive.

SMILES	NS1 function inh	Cycloheximide cs	Sm TGR block	Shiga inhibitor	Pf growth 96h	Pf growth 48h
COc1cccc(OC)c1C(=O)NNC(=O)c1cccc(COc2ccc3c(c2)CCC3)c1	7%	65*	-16%	184*	i	2.3µM*
C=CCN1C(=O)/C(=c2\sc3nc(=O)c(Cc4ccccc4)nn3c2=O)c2ccccc21	3%	-2	1.4µM*	-6	-7%	0%
O=S(=O)(c1ccccc1)c1nc(-c2ccc(F)cc2)oc1NCc1ccccc1	·	·	9%	·	·	·
COc1ccc(CCC(=O)NC2CCCc3ccccc32)cc1OC (centres undefined)	0%	3	-6%	-3	0%	9%
CCOC(=O)c1c(C)[nH]c(C)c1S(=O)(=O)N1CCC(C(=O)N2CCN(c3ccccc3)CC2)CC1	·	·	-11%	·	·	·
CCOc1ccccc1C(=O)Nc1cc(C(=O)NCC(C)C)ccc1Cl	-3%	9	2%	12	1.7µM*	7.4µM*
CCCNC(=O)c1cc2c3ccccc3n(C)c2s1	-26%	14	3%	15	?	?
O=C1[C@@H]2CSC(c3ccc(F)cc3)N2C(=O)N1c1ccc(Cl)cc1 (some centres undefined)	·	·	0%	·	·	·
O=C(NC(Cc1ccccc1)C(=O)O)/C(=C/c1ccccc1)NC(=O)c1ccco1 (centres undefined)	?	18	-2%	-5	5.2µM*	25%
CCOc1ccc(C(=O)CSc2nc3cc(C(=O)NC4CCCC4)ccc3c(=O)n2CC2CCCO2)cc1 (centres undefined)	·	·	7%	·	·	·
O=C(Nc1ccc(O)c2c(=O)cc(-c3cccc(Cl)c3)oc12)c1ccccc1Cl	5%	-6	-34%	2	?	22%
C#CC(CC)(CC)NC(=O)NC1CCCCC1	6%	-2	5%	-10	?	29%
COc1ccc(OC)c(/C=N/N(C)c2ccccc2)c1	-8%	36*	0%	39	·	·
COc1ccc(-c2nnc(N(C)C(=O)c3cccnc3)s2)cc1	-57%	27*	-27%	46	·	47%
CS(=O)(=O)c1ccc(C(=O)Nc2nc(-c3ccco3)c(-c3ccco3)s2)cc1	·	·	3.5µM*	·	-12%	-4%
COC(=O)c1ccc(NC(=S)N2CCN(CCO)CC2)cc1	-1%	-1	6%	-8	?	40%
Cc1ccc(C2=Nc3cccnc3C(c3ccccc3)=NN2)cc1	·	49*	0%	79*	-11%	338%
COc1ccc(OCc2nnc(SCC(=O)N3CCCc4ccccc43)n2-c2ccc(C)cc2)cc1	14%	6	-12%	-18	·	12µM*
Cc1ccc(N(C(=O)C(F)(F)F)C(C(=O)NC2CCCCC2)c2cccs2)cc1 (centres undefined)	?	-2	9%	-8	?	?
CCn1c(SCc2ccc(F)cc2)nnc1C1CCN(S(=O)(=O)c2ccc(OC)cc2)CC1	-12%	-1	-8%	-2	8.3µM*	12µM*
N#Cc1c(N2CCN(c3ccc(F)cc3)CC2)nc(N)c2c(N)nc3c(c12)CC(=O)N3C1CC1	·	8	-31%	12	2.6µM*	0.93µM*
COC(=O)c1c(NC(=O)C(C)C)sc(C(=O)N2CCOCC2)c1C	1%	-3	3%	-2	42%	?
CC(C)CC(CSc1ccc(Br)cc1)N1CCN(CCc2ccccc2)CCC1=O (centres undefined)	·	29*	·	49*	·	·
Cc1cc(C)c2nc(NCc3ccccc3O)sc2c1	3%	22*	5%	114*	31%	5%[0.00184 µM]
CCOC(=O)C1CCN(CC(=O)c2c(C)[nH]c3ccccc23)CC1	10%	0	35µM*	14	-13%	-12%
SMILES	NS1 function inh	Cycloheximide cs	Sm TGR block	Shiga inhibitor	Pf growth 96h	Pf growth 48h
CCC(C)[C@H](NC(=O)[C@@H]1CSC2c3ccccc3C(=O)N21)C(=O)NC1CCCC1 (some centres undefined)	15%	-1	-12%	-3	?	?
O=C(/C=C/c1ccc([N+](=O)[O-])cc1)NCc1ccccn1	11%	-1	2%	-4	-17%	13%
O=C(COC(=O)c1nc(Cl)ccc1Cl)NCc1cccs1	·	·	-1%	·	21%	10%
O=C(Nc1cccc(OCc2cc(=O)n3ccccc3n2)c1)c1ccccc1Br	·	·	4%	·	·	·
CC1CCN(C(=O)C2CCC(CNS(=O)(=O)c3cccc4cccnc34)CC2)CC1 (centres undefined)	-1%	-2	2%	-8	9.3µM*	·
Cn1c(=NC(=O)C2CCCCC2)sc2cc([N+](=O)[O-])ccc21	·	42*	0%	99*	31%	42%
CCOC(=O)CN1C(=O)/C(=C2\SC(=S)N(NC(=O)c3cccnc3)C2=O)c2ccccc21	2%	1	?	-3	-2%	-1%
Cc1nn(Cc2ccccc2Cl)c2sc(C(=O)NC(C)(C)C)cc12	2%	-4	-1%	-14	?	·
O=C(CNC(=S)N(Cc1ccccc1)Cc1ccccc1F)NCc1ccc(Cl)cc1	·	1	7%	-12	?	?
Cc1c(Cl)cccc1N(CC(=O)NC(C)c1ccccc1)S(C)(=O)=O (centres undefined)	23%	-1	?	-14	?	6%
Cc1cc(Cl)ccc1OCC(=O)Nc1ccccc1CO	-39%	25*	5%	50*	26%	13µM*
O=C(c1ccc(-c2cccc(Cl)c2Cl)o1)N1CCOCC1	-5%	37*	?	133*	-29%[5.75 µM]	75%
Cc1ccc(C(=O)N/C(=C\c2ccco2)C(=O)N2CCCCC2)cc1	25%	-3	?	-8	14%	-4%
CCC(c1nnc(SCC(=O)Nc2c(F)cccc2F)n1Cc1ccccc1)N(C)C (centres undefined)	-38%	8	-27%	-17	?	?
CC(=O)c1cccc(NC(=O)c2c(N3CCCC3=O)c3cc(F)ccc3n2C)c1	·	·	1%	·	·	·
O=C(N[C@@H](Cc1ccccc1)C(=O)OCc1ccccc1)c1nc[nH]c1C(=O)NC(c1ccccc1)c1ccccc1	7%	10	7%	38	9.3µM*	1.3µM*
O=C(CSCc1cccc(F)c1)N1CCN(c2ccccc2)CC1	-15%	41*	4%	83*	?	103%
O=C1C(Cl)=C(N2CCCCCC2)C(=O)N1c1ccccc1Cl	-3%	9	3%	3	10%	9%
CCOC(=O)c1c(-c2ccc(C)o2)csc1NC(=O)CN1CCCCC1	·	-1	8.9µM*	-4	?	?
Cc1[nH]c2ccccc2c1C(=O)CSc1nncn1C	0%	-1	-14%	-2	2%	-3%
CCCOC(=O)/C(=C\c1ccc([N+](=O)[O-])o1)NC(=O)c1ccccc1	-10%	6	-24%	21	0.41µM*	?
COc1ccc2nc(NC(C)=O)sc2c1	-10%	42*	-23%	82*	·	142%
Cc1ccc(C)c(NNC(=O)C(=O)NNc2cc(C)ccc2C)c1	0%	2	0%	-10	-9%	-8%
CCOc1ccccc1N(CC(=O)NCCSc1ccccn1)S(=O)(=O)c1ccccc1	-26%	1	3%	-6	?	15µM*
O=C1/C(=C/c2cccs2)Cc2ccccc21	-14%	36*	-1%	157*	-26%	23%
COc1ccc(C(=O)NC2CCN(CC(=O)NC3CCCCC3)CC2)cc1	7%	-3	-11%	-7	5%	22%
NC(=O)CSc1nc2ccccc2n1Cc1ccccc1	10%	-4	8%	-12	-16%	2.9µM*

Assay outcomes (PubChem)
